Source: PubChem
Giardia killer = kills Giardia lamblia; AID 540267; 0.15% of 340,000 active; Giardia lamblia trophozoite viability; activity change, % at 7.66 µM, hits read low; in the data active = activity change below about -80%; inconclusive = between about -30% and that limit;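 note: parasites exposed to compound for two days anaerobically before the ATP read; % is set by controls: 0 for no effect and ±100 for the full control effect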
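Media and compound were dispensed first, then trophozoites at 100 cells/well; plates sat 48 hrs at 37 deg C without oxygen before ATP luminescence reagent was added and read after 15-30 min at room temperature.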
HepG2 viability = kills HepG2 cells in TGF-b inhibitor counter-screen; HepG2 CAGA-GFP viability, ATP luminescence, 18 h; Potency, µM (doses to about 46.1 µM), for the others: top-dose activity change, negative = cytotoxicity, actives largely listed as cytotoxic; 0.76% of 410,000 active; note: potency is the fitted concentration of half-maximal effect
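HepG2 CAGA-GFP cells (1000/well, DMEM with 1% FBS) received compound, then TGF-beta at 500 pg/mL final, and were incubated 18 hours at 37 degrees C. Viability was read by CellTiter-Glo luminescence. Media-only wells were set as complete cell-killing and DMSO as no toxicity.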
uPA generation = blocks generation of uPA at the cell surface | cell surface uPA generation assay, qHTS | Potency, µM (series often up to 38.3 µM), for the others: at the top dose activity change, negative = inhibition, actives largely listed as inhibitors | 0.31% of 330,000 active; active = well fitted inhibition curve with a large enough effect; inconclusive = small, poorly fitted or top-dose-only effect; inactive = no such curve, though single readings can be large or run the other way; tested in mouse RAW 264.7 cells; note: potency is the fitted concentration of half-maximal effect; % is set by controls: 0 for no effect and ±100 for the full control effect; nearly all actives have a fitted effect of over 55% in size
ATXN2 expr inh = reduces ATXN2 reporter expression in HEK-293 cells | HEK-293 ATXN2-luciferase reporter, luminescence, 24 h | Potency, µM (highest dose often 57 µM), for inactives: at the highest dose activity change, negative = inhibition, actives largely listed as inhibitors | 0.72% of 360,000 active | AID 1745845; note: potency is the fitted concentration of half-maximal effect; % is set by controls: 0 for no effect and ±100 for the full control effect; nearly all actives have a fitted effect of over 55% in size
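ATXN2-luciferase reporter cells (luciferase flanked by upstream and downstream ATXN2 gene portions) were treated 24 h at 37 °C with compounds at up to 57 uM. SteadyGlo luminescence gave expression; GF-AFC fluorescence gave viability.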
TGFb inhibitor = TGF-b pathway inhibition | HepG2 CAGA-GFP TGF-b/SMAD3 reporter, GFP fluorescence, 18 h; TGF-beta stimulated, 500 pg/mL final | AID 588855 | 1.2% of 410,000 active | Potency, µM (series often up to 46.1 µM), for inactives: at the highest dose activity, negative = inhibition, actives largely listed as inhibitors; note: potency is the fitted concentration of half-maximal effect; % is set by controls: 0 for no effect and ±100 for the full control effect; nearly all actives have a fitted effect of over 65% in size
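HEPG2 CAGA-GFP cells (1000/well, DMEM with 1% FBS) were pre-incubated 2 h at 37 degrees C, given compound by pin tool, then stimulated with TGF-beta at 500 pg/mL final for 18 h before per-cell GFP fluorescence imaging.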
S2 tox = reduces viability in counter-screen for ATXN expression inhibitors; S2 cells (HEK-293 line with an ATXN2-luciferase reporter) viability, CellTiter-Fluor protease fluorescence, 24 h; Potency, µM (titrated, usually from 56.7 µM), actives largely listed as cytotoxic; 0.49% of 400,000 active; AID 651635; note: potency is the fitted concentration of half-maximal effect; nearly all actives have a fitted effect of over 40% in size
* hit, by the source's call; [ ] = another dose, or the depositor's remark. Most compounds without a hit are left out; they make up all but 2.6% or so of the library. Unless noted, calls come from the whole dose curve; as a rule, active = well fitted curve in the direction sought with a large enough effect; inconclusive = small, poorly fitted or top-dose-only effect, or another doubt; inactive = no such curve, though single readings can be large; an effect the other way counts as inactive or inconclusive.

How did COc1cc(Br)cc(/C=N/NC(=O)Cc2ccc(C(F)(F)F)cc2[N+](=O)[O-])c1O do in these assays?
Giardia killer: -7; HepG2 viability: 16µM*; uPA generation: -10%; ATXN2 expr inh: inconclusive; TGFb inhibitor: 10µM*; S2 tox: inactive

Results for COc1ccc(/C=C/c2cc(-c3ccc(C)cc3)o[n+]2C)cc1 ?
Giardia killer: 1; HepG2 viability: -51%; uPA generation: -10%; ATXN2 expr inh: inconclusive; TGFb inhibitor: 10µM*; S2 tox: inconclusive

Results for c1ccc(-c2nnc(-c3ccccn3)s2)nc1 ?
Giardia killer: -26; HepG2 viability: -6%; uPA generation: -7%; ATXN2 expr inh: 8.9µM*; TGFb inhibitor: -13%; S2 tox: inactive

What do the screens show for `CC(Nc1nc(N2CCNCC2)nc2ccccc12)c1ccccc1` (stereo not drawn)?
Giardia killer: -84*; HepG2 viability: -31%; uPA generation: -5%; ATXN2 expr inh: inconclusive; TGFb inhibitor: inconclusive; S2 tox: inconclusive

How did FC(F)(F)c1cccc(NC(=S)NCCN2CCOCC2)c1 do in these assays?
Giardia killer: 1; HepG2 viability: -29%; uPA generation: 2%; ATXN2 expr inh: -15%; TGFb inhibitor: 8%; S2 tox: inactive

Results for COc1ccc(CNC(=O)c2cc3c(=O)n(Cc4ccco4)ccc3nc2C)cc1 ?
HepG2 viability: -12%; TGFb inhibitor: inconclusive

Results for CC1CN(c2cc3c(cc2F)c(=O)c(C(=O)O)cn3-c2ccc(F)cc2F)CCN1 (stereo not drawn) ?
ATXN2 expr inh: 2%[5.55 µM]; S2 tox: inactive[5.17 µM]

What do the screens show for `CCCCN1CC(c2nc3ccccc3n2CCCCOc2cc(C)cc(C)c2)CC1=O` (stereo not drawn)?
HepG2 viability: -106%; ATXN2 expr inh: inconclusive; TGFb inhibitor: inconclusive; S2 tox: inconclusive

How did CCC(O)CNC(=O)c1cnn(-c2ncc3c(n2)-c2ccc(OC)cc2CC3)c1C1CC1 (stereo not drawn) do in these assays?
S2 tox: inactive

Results for C[C@@H]1CN([C@H](C)CO)C(=O)c2c(c3ccccc3n2C)-c2ccccc2CO[C@H]1CN(C)C(=O)c1cc(Cl)cc(Cl)c1 ?
HepG2 viability: -17%; ATXN2 expr inh: -8%; TGFb inhibitor: -3%; S2 tox: inactive

How did CN(Cc1ccco1)Cc1cc(-c2ccnc3cc(Cl)ccc23)ccc1O do in these assays?
S2 tox: inactive

How did O=C(CCNS(=O)(=O)c1ccc(Br)cc1)NCc1ccc(Cl)cc1 do in these assays?
Giardia killer: -1; HepG2 viability: 11µM*; uPA generation: 3%; ATXN2 expr inh: -10%; TGFb inhibitor: -11%; S2 tox: inactive

What do the screens show for `Cc1cccc(/C=N/NC(=O)c2c(-c3ccccc3)noc2C)c1O`?
Giardia killer: 37; HepG2 viability: -2%; uPA generation: -6%; ATXN2 expr inh: 3.5µM*; TGFb inhibitor: inconclusive; S2 tox: inactive

What do the screens show for `C=C1C=C(C(F)F)n2ncc(C(=O)Nc3ccc(N(CC)CC)cc3)c2N1`?
HepG2 viability: 8%; TGFb inhibitor: 21%

How did CC(Oc1ccccc1)C(=O)N[C@@H]1C(=O)N2C(C(=O)OCC3CCCCC3)C(C)(C)S[C@H]12 (stereo partly drawn) do in these assays?
HepG2 viability: -4%; TGFb inhibitor: inconclusive

How did Cc1ccc(C(=O)N(Cc2cc3ccc(F)cc3nc2N2CCC(O)CC2)CC2CCCO2)cc1 (stereo not drawn) do in these assays?
S2 tox: inactive

Results for CCOC(=O)c1ccc(NS(=O)(=O)c2ccc3[nH]c4c(c3c2)CCCCC4)cc1 ?
HepG2 viability: 25µM*; ATXN2 expr inh: inconclusive; TGFb inhibitor: inconclusive; S2 tox: inconclusive

Results for COc1cc(OC)c(OC)cc1/C=N/Nc1nc2ccccc2[nH]1 ?
Giardia killer: 6; HepG2 viability: -3%; uPA generation: 5%; TGFb inhibitor: -5%; S2 tox: inactive

Results for COc1ccc2[nH]c3c(c2c1)CCN1C(=O)C(CC(=O)NCC24CC5CC(CC(C5)C2)C4)C[C@H](C(=O)N(C(C)C)C(C)C)[C@@]31C (stereo partly drawn) ?
Giardia killer: -1; HepG2 viability: -51%; uPA generation: inconclusive; ATXN2 expr inh: -35%; TGFb inhibitor: 11µM*; S2 tox: inactive

What do the screens show for `S=C(NCc1cccs1)Nc1cc(Cl)cc(Cl)c1`?
Giardia killer: -3; HepG2 viability: -48%; uPA generation: -3%; ATXN2 expr inh: inconclusive; TGFb inhibitor: 22µM*; S2 tox: inconclusive

How did CCN(C(=O)CSc1nc2ccccc2nc1Cc1cccc(OC)c1)c1cccc(C)c1 do in these assays?
HepG2 viability: -10%; TGFb inhibitor: 16µM*

Results for C[C@H](NC(=O)OC(C)(C)C)C(=O)c1ccco1 ?
HepG2 viability: 13%; TGFb inhibitor: 7%

How did Clc1cccc(-c2nnnn2Cc2cccnc2)c1Cl do in these assays?
ATXN2 expr inh: -4%

How did O=C(N[C@@H]1c2ccccc2C2(CCN(C(=O)c3cc4ccccc4oc3=O)CC2)[C@H]1O)c1cccnc1 do in these assays?
S2 tox: inactive

Results for COc1cc2nc(CCc3nc4cc(OC)c(OC)cc4[nH]3)[nH]c2cc1OC ?
HepG2 viability: -10%; TGFb inhibitor: -21%

How did CCC1CN(CCNC(=O)c2ccc3c(c2)OCCO3)Cc2cc(OC)ccc2O1 (stereo not drawn) do in these assays?
S2 tox: inactive

Results for Nc1ccc(SC(F)(F)F)cc1C(=O)c1ccccc1 ?
Giardia killer: 5; HepG2 viability: -104%; uPA generation: 6%; ATXN2 expr inh: -23%; TGFb inhibitor: 13µM*; S2 tox: inactive

What do the screens show for `COc1ccccc1CN1CCOc2ccc(C(C)(O)COc3ccccc3)cc2C1` (stereo not drawn)?
S2 tox: inactive

How did CCc1ccc2oc(-c3ccc(C)c(NC(=O)COc4ccccc4Cl)c3)nc2c1 do in these assays?
HepG2 viability: -10%; TGFb inhibitor: 1%

How did Oc1ccccc1C1CC(c2cccs2)=NC(c2ccc(Cl)cc2)N1 (stereo not drawn) do in these assays?
Giardia killer: -8; HepG2 viability: -93%; uPA generation: inconclusive; ATXN2 expr inh: inconclusive; TGFb inhibitor: 20µM*; S2 tox: inconclusive

How did O=C(Nc1ccc(Oc2cccnc2)cc1)C1CCN(Cc2cc(Cl)ccc2O)CC1 do in these assays?
Giardia killer: -2; HepG2 viability: -54%; uPA generation: 2%; TGFb inhibitor: 13µM*; S2 tox: inconclusive

How did CCOC(=O)c1sc(NC(=O)CCN2CCCCCC2)c(C(=O)OCC)c1C do in these assays?
Giardia killer: 10; HepG2 viability: 18µM*; uPA generation: -15%; ATXN2 expr inh: 1%; TGFb inhibitor: inconclusive; S2 tox: inactive
